RORgamma inh – qHTS for inhibitors of ROR gamma transcriptional activity | Drosophila S2 Gal4-RORgamma UAS-luciferase reporter, 20 h | Potency, µM (top dose mostly 53.6 µM), usual class: inhibitors | 5.4% of 310,000 active | AID 2551, 2010; note: nearly all actives have a fitted effect of over 60% in size
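Read-out: Photinus luciferase luminescence; inhibitors lower reporter signal. Insect Schneider cells with Gal4-ROR gamma fusion under metallothionein promoter, UAS reporter; 700 uM final copper sulfate induction, 20 hr, ambient temperature.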
TDP1 cell CPT – qHTS for Inhibitors of human tyrosyl-DNA phosphodiesterase 1 (TDP1): qHTS in cells in presence of CPT | chicken DT40 Tdp1-/-;hTDP1 cells + 20 nM CPT, ATP luminescence, 48 h | Potency, µM (series often up to 46.2 µM), hits mostly inhibitors | 12% of 420,000 active | AID 686979, 2013; note: nearly all actives have a fitted effect of over 55% in size
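Cell growth measured by CellTiter-Glo luminescence after a minimum 48 h, 37 C compound exposure with 20 nM CPT in Tdp1-knockout DT40 cells stably expressing hTDP1, seeded 400/well; qHTS titration format.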
12-LOX inh – Primary qHTS assay for inhibitors of human arachidonate 12S-lipoxygenase (ALOX12): Round 2. purified 12hLO, xylenol orange hydroperoxide absorbance. Potency, µM (doses to about 108 µM), most hits filed as inhibitors. 1.1% of 580,000 active. AID 1671190, 2021
Target sequence (P18054 whole entry, looked up): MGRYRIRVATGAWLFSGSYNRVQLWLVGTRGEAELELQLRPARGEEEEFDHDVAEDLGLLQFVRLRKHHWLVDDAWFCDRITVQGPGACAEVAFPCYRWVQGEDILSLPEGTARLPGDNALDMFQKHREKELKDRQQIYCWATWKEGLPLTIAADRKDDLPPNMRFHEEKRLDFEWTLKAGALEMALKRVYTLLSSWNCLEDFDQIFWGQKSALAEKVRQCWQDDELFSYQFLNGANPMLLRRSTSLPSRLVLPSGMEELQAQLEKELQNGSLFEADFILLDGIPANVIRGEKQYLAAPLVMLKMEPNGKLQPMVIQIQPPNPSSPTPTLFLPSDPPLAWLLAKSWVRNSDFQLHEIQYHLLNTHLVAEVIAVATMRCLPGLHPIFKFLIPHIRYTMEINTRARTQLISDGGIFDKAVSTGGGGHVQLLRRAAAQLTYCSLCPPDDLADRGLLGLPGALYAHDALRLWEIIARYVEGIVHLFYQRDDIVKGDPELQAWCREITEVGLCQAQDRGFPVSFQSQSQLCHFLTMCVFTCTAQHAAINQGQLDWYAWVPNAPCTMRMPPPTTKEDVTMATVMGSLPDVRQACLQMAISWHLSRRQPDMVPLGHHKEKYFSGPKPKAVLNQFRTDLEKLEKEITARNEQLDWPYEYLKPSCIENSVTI
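Purified human 12hLO (150 nM final) in 25 mM Hepes, 0.01% Triton X-100, pH 7.0 was preincubated 15 min at room temperature with compound. Then 40 uM arachidonic acid was added, 30 min. Hydroperoxide was read by Fe-XO absorbance ratio 573/405 nm.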
TDP1 cell noCPT – qHTS for Inhibitors of human tyrosyl-DNA phosphodiesterase 1 (TDP1): qHTS in cells in absence of CPT | DT40 Tdp1-/- hTDP1 cells, no CPT, ATP luminescence, 48 h | Potency, µM (titrated, usually from 46.2 µM), actives largely listed as inhibitors | 15% of 420,000 active; note: nearly all actives have a fitted effect of over 55% in size
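Readout: luminescence from CellTiter-Glo after 30 min in the dark at RT. Cells: DT40 Tdp1-/- with stable hTDP1, 400/well. Exposure: compounds alone, ≥48 hr, 37 °C.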
Gal4-VP16 FLuc – VP16 counterscreen qHTS for inhibitors of ROR gamma transcriptional activity; Potency, µM (series often up to 53.6 µM), most hits filed as inhibitors; Drosophila S2 Gal4-VP16 UAS-luciferase, luminescence, 20 h; 3.5% of 310,000 active; AID 2546, 2010;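 note: Gal4-VP16 expression switched on by copper sulfate through the metallothionein promoter; nearly all actives have a fitted effect of over 50% in size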
ELG1 DNA repair – qHTS screen for small molecules that inhibit ELG1-dependent DNA repair in human embryonic kidney (HEK293T) cells expressing luciferase-tagged ELG1; HEK293T ELG1-luciferase reporter, luminescence, 16 h; DNA damage induced by 5-fluorouridine; AID 504467, 2011; 2.3% of 330,000 active; Potency, µM (highest dose often 46.1 µM), usual class: inhibitors; note: nearly all actives have a fitted effect of over 55% in size
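Reporter activity after DNA damage by 5-fluorouridine is monitored. Compound-treated cells incubate 16 hr at 37 °C, then ONE-Glo is added for 30 min before luminescence reading.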
Numbers stand for hits; [ ] = remark or other dose. This is a sample that favours compounds with a hit; in the whole collection about 15% have one here. Calls come from the whole dose curve; as a rule, active = well fitted curve in the direction sought with a large enough effect; inconclusive = small, poorly fitted or top-dose-only effect, or another doubt; inactive = no such curve, though single readings can be large; an effect the other way counts as inactive or inconclusive.

For Cc1ccc(S(=O)(=O)Nc2c(C)cc([N+](=O)[O-])cc2C)cc1 the results were TDP1 cell CPT inactive, 12-LOX inh inactive and TDP1 cell noCPT inconclusive.
For CC(=O)c1cccc(NC(=O)c2ccc3c(Cl)c4c(nc3c2)CCCC4)c1 the results were RORgamma inh inconclusive, TDP1 cell CPT inconclusive, 12-LOX inh inactive, TDP1 cell noCPT 23µM, Gal4-VP16 FLuc inconclusive and ELG1 DNA repair inactive.
For COc1ccc(NC(=O)CN2CCN(Cc3ccccc3)CC2)cc1 the results were RORgamma inh inactive, TDP1 cell CPT inactive, 12-LOX inh inactive, TDP1 cell noCPT inactive, Gal4-VP16 FLuc inactive and ELG1 DNA repair inactive.
`CC(C)CNC(=O)CC(C)Cc1nnc2c(=O)n(-c3cccc(F)c3)ccn12` (centres undefined) gave 12-LOX inh inactive.
Screening CC(C)(C)n1nnnc1C(c1ccc(Cl)cc1)N(Cc1cccnc1)Cc1ccco1 (centres undefined) returned RORgamma inh inconclusive, TDP1 cell CPT 18.4µM, 12-LOX inh inactive, TDP1 cell noCPT inactive, Gal4-VP16 FLuc inactive and ELG1 DNA repair inactive.
For COc1ccc(OCc2cc(=O)c3ccc4c(c3o2)C=CC(C)(C)O4)cc1OC the results were TDP1 cell CPT 16.4µM, 12-LOX inh inconclusive, TDP1 cell noCPT inconclusive and ELG1 DNA repair inconclusive.
`CCN1CCN(C(=O)Cn2ncc3c4ccccc4n(Cc4ccccc4)c3c2=O)CC1` gave TDP1 cell CPT 16.4µM, 12-LOX inh inactive and TDP1 cell noCPT 14.6µM.
`C#Cc1cccc(NC(=O)Cc2cccc(OC)c2)c1` gave 12-LOX inh inactive.
CCCn1cnnc1-c1nc2c([nH]1)CC(c1ccccc1OC)CNC2=O (centres undefined) was read as 12-LOX inh inactive.
Screening N#Cc1ccc(-c2ccccc2)nc1SCC(=O)Nc1cccc(Cl)c1 returned 12-LOX inh inactive.
`Cc1ccc(-n2nc3c(=O)n(CCCC(=O)NCc4ccc(Cl)cc4)nc(C)c3c2C)cc1` gave RORgamma inh inactive, TDP1 cell CPT 23µM, 12-LOX inh inactive, TDP1 cell noCPT 13µM, Gal4-VP16 FLuc inactive and ELG1 DNA repair inconclusive.
Cc1cccc(OCC(=O)Nc2ccc3nc(Nc4cccc(C(F)(F)F)c4)cc(C)c3c2)c1 was read as TDP1 cell CPT 21µM, 12-LOX inh inactive and TDP1 cell noCPT 13µM.
`CCC[C@H](CN[C@@H](CNC)[C@H](C)CC)NCCc1cc(C(F)(F)F)cc(C(F)(F)F)c1` gave RORgamma inh inconclusive, TDP1 cell CPT 12µM, 12-LOX inh inactive, TDP1 cell noCPT 3.3µM, Gal4-VP16 FLuc inconclusive and ELG1 DNA repair 21µM.
For CCc1nc2ccc(C(=O)NCC3CCCCC3)cn2c1N(CCC(C)C)CCN(C)C the results were TDP1 cell CPT 18.4µM, 12-LOX inh inactive and TDP1 cell noCPT 25.9µM.
O=C(O)/C(=C\c1ccc(Cl)c([N+](=O)[O-])c1)c1ccc(S(=O)(=O)N2CCCC2)s1 was read as TDP1 cell CPT inactive, 12-LOX inh 18µM, TDP1 cell noCPT inactive and ELG1 DNA repair inactive.
Screening CCCOc1cc(C)c(S(=O)(=O)NCCOC)cc1C returned RORgamma inh inactive, TDP1 cell CPT 25.9µM, 12-LOX inh inactive, TDP1 cell noCPT inconclusive, Gal4-VP16 FLuc inactive and ELG1 DNA repair inactive.
C[N+](C)(CCCCCI)c1ccc(/C=C/c2nc3ccccc3s2)cc1 was read as TDP1 cell CPT 1µM and TDP1 cell noCPT 0.562µM.
O=C(Nc1ccc2oc(-c3ccc(F)cc3)cc(=O)c2c1)c1ccco1 was read as 12-LOX inh inactive.
For CNC(=O)CSCc1c(Cl)cccc1Cl the results were RORgamma inh inactive, TDP1 cell CPT inactive, 12-LOX inh inactive, TDP1 cell noCPT inactive, Gal4-VP16 FLuc inactive and ELG1 DNA repair inactive.
Screening CCc1nnc(NC(=O)CSc2ncc(-c3ccccc3)[nH]2)s1 returned RORgamma inh 6.3µM, TDP1 cell CPT inactive, 12-LOX inh inactive, TDP1 cell noCPT inactive, Gal4-VP16 FLuc inconclusive and ELG1 DNA repair inconclusive.
For Cc1ccc(-c2nccc(N3CCC(O)C3)n2)c(C)c1 (centres undefined) the results were 12-LOX inh 35µM.
`Cc1cc2cc(CNS(=O)(=O)c3ccc4ccccc4c3)ccc2n1C` gave RORgamma inh inactive, TDP1 cell CPT inactive, 12-LOX inh inactive, TDP1 cell noCPT inactive, Gal4-VP16 FLuc inactive and ELG1 DNA repair inactive.
Screening CCOC(=O)c1sc2nc3c(cc2c1N)COC(C)(C)C3 returned RORgamma inh inconclusive, TDP1 cell CPT inactive, 12-LOX inh inactive, TDP1 cell noCPT inactive, Gal4-VP16 FLuc inactive and ELG1 DNA repair inconclusive.
For CC(C)NC(=O)CSc1ccccc1C(=O)Nc1ccccc1C(=O)NC1CC1 the results were 12-LOX inh inactive.
For Cc1ccccc1-n1cnnc1SCCC(=O)Nc1ccc(S(=O)(=O)N(C)C)cc1 the results were 12-LOX inh inactive.
`COc1ccc(-c2cc(N3CCN(C(=O)c4ccc(C)nc4)CC3)n[nH]2)cc1` gave 12-LOX inh inactive.
Screening Cc1sc(N2CC(C(=O)OCC(=O)c3ccc(Br)cc3)CC2=O)nc1-c1ccccc1 (centres undefined) returned 12-LOX inh inactive.
`O=C(NCc1ccccc1Cl)c1ccc2c(c1)N(Cc1ccccc1)CCS2` gave TDP1 cell CPT 13µM, 12-LOX inh inconclusive and TDP1 cell noCPT 18µM.
